In assay [1] the test system is Zika virus NS2B-NS3 protease (unlinked complex). The assay is described as follows: Primary screen GU Rhodamine qHTS for Zika virus inhibitors: Unlinked NS2B-NS3 protease assay (AID 1347159). Note: nearly all actives have a fitted effect of over 60% in size. An outline of the steps:
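Noncovalent NS2B hydrophilic domain–NS3 protease domain complex (25 nM) preincubated 15 min at room temperature with compounds (up to 114 microM) in 10 mM Tris-HCl pH 8.0, 0.01% Tween 20; 1.5 microM Rhodamine110 substrate added, fluorescence change over 15 min fitted to Hill equation.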
On the technique in general: In qHTS, concentration-response curves come from the screen itself.

Assay [2] has as its system Zika virus NS2B-NS3 protease (linked construct). The assay is described as follows: Primary screen NINDS Rhodamine qHTS for Zika virus inhibitors (AID 1347160). Note: nearly all actives have a fitted effect of over 55% in size. An outline of the steps:
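Purified linked NS2B-NS3 protease (NS2B hydrophilic domain joined to NS3 protease by flexible linker), 25 nM in 10 mM Tris-HCl pH 8.0, 0.01% Tween 20. Compounds titrated, 15 min preincubation at room temperature; 1.5 microM Rhodamine110 substrate, FITC fluorescence change over 15 min.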

Each structure is given as a SMILES string. Inconclusive results are not listed. Where a call stands in place of a potency, no number is given. Unmarked numbers belong to inactive results. Calls of active or inactive are those of the source. Calls come from the whole dose curve; as a rule, active = well fitted inhibition curve with a large enough effect; inconclusive = small, poorly fitted or top-dose-only effect; inactive = no such curve, though single readings can be large or run the other way.

With `NC[C@@](O)(c1ccc(Cl)cc1)c1ccc(-c2cn[nH]c2)cc1`, the Potency result in assay [1] and in assay [2] was “inactive” each time.
Consider `COc1cc(OC)cc(C(=O)Nc2ccc(Cl)c(-c3nc4ccc(N(C)C)cc4[nH]3)c2)c1`, for which the Potency result in assay [1] and in assay [2] was “inactive” each time.
As to `CC[C@H](NC(=O)[C@H](CS(=O)(=O)CC1CC1)N[C@@H](c1ccc(F)cc1)C(F)(F)F)C(=O)C(=O)NC1CC1`, the Potency entry in assay [1] and in assay [2] was “inactive” in each case.
As to `CC(Cc1cc2c(c(C(N)=O)c1)N(CCCO)CC2)NCCOc1ccccc1OCC(F)(F)F` (stereo not given), the Potency entry in assay [1] and in assay [2] was “inactive” in each case.
For the molecule `CS(=O)(=O)NCC1CCC(Nc2nc3c(s2)CCSc2ccccc2-3)CC1` (stereo not given), the Potency entry in assay [1] and in assay [2] was “inactive” throughout.
As to `CCCCNc1ncc2c(-c3ccc(CN4CCN(C)CC4)cc3)cn(C3CCC(O)CC3)c2n1` (stereo not given), the Potency result in assay [1] and in assay [2] was “inactive” in each case.
Turning to `CCNC(=O)C1OC(n2cnc3c(N)nc(NCCc4ccc(CCC(=O)O)cc4)nc32)C(O)C1O` (stereo not given), the Potency entry in assay [1] and in assay [2] was “inactive” in each case.
Turning to `OC[C@H]1O[C@@H](Oc2cc(O)c3c(c2)O[C@@H](c2ccc(O)cc2)[C@H](O)C3)[C@H](O)[C@@H](O)[C@@H]1O`, the Potency result in assay [1] and in assay [2] was “inactive” throughout.
In the case of `C=C1C[C@@]23CCC4[C@@](C)(CCC[C@@]4(C)C(=O)OC)C2CC[C@@H]1C3` (stereo not given in full), the Potency entry in assay [1] and in assay [2] was “inactive” each time.
Regarding `COC(=O)C1=C2Nc3ccccc3C23CCN2CCCC(C(C)O)(C1)C23` (stereo not given), the Potency entry in assay [1] and in assay [2] was “inactive” in each case.
For `C=C(C)C(=O)OC1C(OC(C)=O)/C(C=O)=C\CC/C(CO)=C/C2OC(=O)C(=C)C21` (stereo not given), the Potency entry in assay [1] and in assay [2] was “inactive” throughout.
As for `CN1C2CCC1CC(OC(=O)[C@H](CO)c1ccccc1)C2` (stereo not given in full), the Potency entry in assay [1] and in assay [2] was “inactive” in each case.
Consider `O=C(NCc1cccc(O)c1)c1cc2cc(F)ccc2[nH]1`, for which the Potency result in assay [1] and in assay [2] was “inactive” in each case.
As to `CC1=CC(=O)CC(C)(CO)C1(O)/C=C/C(C)O[C@@H]1O[C@H](CO)[C@@H](O)[C@H](O)[C@H]1O` (stereo not given in full), the Potency entry in assay [1] and in assay [2] was “inactive” throughout.
In the case of `O=C(O[C@H]1[C@@H]2C[C@@H]3OC[C@](O)([C@@H]1Cl)[C@H]2C(O[C@@H]1O[C@H](CO)[C@@H](O)[C@H](O)[C@H]1O)O3)c1ccc(O)c(O)c1` (stereo not given in full), the Potency result in assay [1] and in assay [2] was “inactive” throughout.
`CCc1c(C)nc2c(-c3cnn(-c4cc(CO)ccn4)c3)c[nH]n2c1=O`: the Potency entry in assay [1] and in assay [2] was “inactive” throughout.
Consider `C[C@@H]1O[C@@H](O[C@H]2[C@H](O)[C@@H](O)[C@H](OC3CCC4(C)C5CCC(C)(C(CO)OC6OC(CO)C(O)C(O)C6O)CC5=CCC4C3(C)C)O[C@@H]2CO)[C@H](O)[C@H](O)[C@H]1O` (stereo not given in full), for which the Potency result in assay [1] and in assay [2] was “inactive” each time.
With `Cc1c(C(=O)N2CCOc3ccc(-c4ccc(N)nc4)cc3C2)ccc(S(C)(=O)=O)c1F`, the Potency entry in assay [1] and in assay [2] was “inactive” throughout.
As to `C/C(=C\CCC(C)CCO)C(=O)OC1(C)CCC2C(C(=O)O)=COC(OC3OC(CO)C(O)C(O)C3O)C21` (stereo not given), the Potency entry in assay [1] and in assay [2] was “inactive” in each case.
Consider `CC1(C)CC[C@]2(C(=O)O[C@@H]3O[C@H](CO)[C@@H](O)[C@H](O)[C@H]3O)CC[C@]3(C)C(=CCC4[C@@]5(C)C[C@@H](O)[C@H](O)C(C)(C)C5CC[C@]43C)C2[C@@H]1O` (stereo not given in full), for which the Potency entry in assay [1] and in assay [2] was “inactive” each time.
Consider `CCS(=O)(=O)N1CCN(c2ccc(Nc3ncc(C(N)=O)c(NC4CC4)n3)cc2)CC1`, for which the Potency result in assay [1] and in assay [2] was “inactive” throughout.
Regarding `O=C(C(c1ccccc1)c1ccccc1)N1CCN(CC(O)COc2cccc3ncccc23)CC1` (stereo not given), the Potency entry in assay [1] and in assay [2] was “inactive” each time.
Regarding `Cc1cccc(C)c1-n1c(=O)c2cnc(Nc3ccc(N4CCN(C)CC4)cc3)nc2n2c3ccccc3nc12`, the Potency result in assay [1] and in assay [2] was “inactive” throughout.
Consider `C[C@@H]1C(=O)O[C@H]2C[C@]34[C@H]5C[C@@H](C(C)(C)C)[C@]36[C@@H](OC(=O)[C@H]6O)O[C@]4(C(=O)O5)[C@]21O`, for which the Potency entry in assay [1] and in assay [2] was “inactive” each time.
On to `CC(NC(=O)CCc1nc2ccccc2c(=O)[nH]1)c1ccccc1` (stereo not given), for which the Potency result in assay [1] and in assay [2] was “inactive” throughout.
As for `CON(C)C(=O)[C@H](O)[C@H](Cc1ccccc1)NC(=O)c1cc2cc(Cl)ccc2[nH]1`, the Potency result in assay [1] and in assay [2] was “inactive” throughout.
Consider `COc1ccc(C2COc3cc(O)ccc3C2)c(O)c1` (stereo not given), for which the Potency entry in assay [1] and in assay [2] was “inactive” in each case.
`Oc1ccc2nc(CN3CCC(Cc4ccccc4F)CC3)[nH]c2c1`: the Potency result in assay [1] and in assay [2] was “inactive” throughout.
In the case of `C/C1=C\CC[C@H](C)CCO[C@@H]2O[C@H](CO[C@@H]3OC[C@](O)(COC1=O)[C@H]3O)[C@@H](O)[C@H](O)[C@H]2O`, the Potency entry in assay [1] and in assay [2] was “inactive” each time.
Take `COc1ccc(CNC(=O)c2cc(-c3cncc(C)c3)ncc2-c2nccs2)nc1OC`: the Potency result in assay [1] and in assay [2] was “inactive” each time.

Values taken from PubChem BioAssay (NCATS).
